Targets with a hit are over-represented here; the source holds about 8,800 in all. About 0.5% of all pairs of compound and target were hits.
Columns and labels:
Experiment in all cases: log2 fold change, soluble protein after heating vs DMSO (PISA); higher = thermal stabilisation; K562 lysate, 10 uM; active = over 0.2 and 3.5 SD of the protein, either way, in both replicates (recomputed)
[1] = compound: C=CC(=O)N1CCC[C@@H](n2nc(-c3ccc(Oc4ccccc4)cc3)c3c(N)ncnc32)C1 [ibrutinib]
In short: (§1)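 K562 pellets were dounce-homogenised in PBS pH 7.4 with 1 mM MgCl2, and the crude extract at 1 mg/mL protein was treated with 10 μM compound for 30 min. Aliquots were heated for 3 min across 48°C-58°C, pooled, and brought to 0.5% NP-40 at 4°C; soluble protein was the supernatant after 21,000xg for 90 min. Soluble protein was quantified by TMTpro 16plex LC-MS/MS with channel sums equalised, and reported as log2 fold change in thermal stability against DMSO controls, with values from duplicates.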

[2] = compound: CC(=O)c1cnc2ccc(-c3cc(Cl)c(O)c(Cl)c3)nc2c1N[C@H]1CC[C@H](CN(C)C)CC1
In short: as §1

[3] = compound: CC(C)(C)Cn1c(N)nc2ccc(-c3[nH]c(C(C)(C)C)nc3-c3ccc(F)cc3)nc21 [ralimetinib]
In short: as §1

[4] = compound: CC(C)(O)CC(=O)NCCn1ccc2ncnc(Nc3ccc(Oc4cccc(C(F)(F)F)c4)c(Cl)c3)c21
In short: as §1

[5] = compound: CC(C)C1=C2N=C(C=C(N2N=C1)NCC3=CC=CC=C3)NCCCCCCN
In short: as §1

[6] = compound: CC1=C(C(CC(=O)N1)C2=CC=C(C=C2)C(F)(F)F)C(=O)NC3=C(C=C4C(=C3)C=NN4)F
In short: as §1

[7] = compound: CC1=C(C2=C(C=C1)C(=O)C3=CC=CC=C3N2CCCN)C
In short: as §1

[8] = compound: CC1=C(C=C(C=C1)NC(=O)C2=CC(=CC=C2)C(C)(C)C#N)NC3=CC4=C(C=C3)N=CN(C4=O)C
In short: as §1

[9] = compound: CC1=C(C=C(C=C1)NC(=O)C2=CC(=CC=C2)N(C)C)NC(=O)C3=CC=C(C=C3)O
In short: as §1

[10] = compound: CC1=CC=C(C=C1)SC2=C3C=C(SC3=CN=C2)C(=O)N
In short: as §1

[11] = compound: CCCS(=O)(=O)Nc1ccc(F)c(C(=O)c2c[nH]c3ncc(-c4ccc(Cl)cc4)cc23)c1F [vemurafenib]
In short: as §1

[12] = compound: CCCS(=O)(=O)Nc1ccc(F)c(C(=O)c2c[nH]c3ncc(Cl)cc23)c1F
In short: as §1

[13] = compound: CCN(CCCOc1ccc2c(Nc3cc(CC(=O)Nc4cccc(F)c4)[nH]n3)ncnc2c1)CCOP(=O)(O)O [barasertib]
In short: as §1

[14] = compound: CC[C@@H]1C(=O)N(C)c2cnc(Nc3ccc(C(=O)NC4CCN(C)CC4)cc3OC)nc2N1C1CCCC1
In short: as §1

[15] = compound: CC[C@@H]1C(=O)N(C)c2cnc(Nc3ccc(C(=O)N[C@H]4CC[C@H](N5CCN(CC6CC6)CC5)CC4)cc3OC)nc2N1C(C)C [volasertib]
In short: as §1

[16] = compound: CCn1c(C(=O)N(C2CC2)C2CC2)cc2c3c(ncn3C)c(Nc3cc(C)n(C)n3)nc21
In short: as §1

[17] = compound: CCn1cc(-c2ccnc3[nH]c(-c4cccc(CN(C)C)c4)cc23)c(-c2ccc(NC(=O)N(C)C)cc2)n1
In short: as §1

[18] = compound: CN1CCC(CNc2ccc3ncc(-c4cccc(OC(F)(F)F)c4)n3n2)CC1
In short: as §1

[19] = compound: CN1CCN(CCOc2cc(OC3CCOCC3)c3c(Nc4c(Cl)ccc5c4OCO5)ncnc3c2)CC1 [saracatinib]
In short: as §1

[20] = compound: CN1CCN(c2nc(C3=C(c4c[nH]c5ccccc45)C(=O)NC3=O)c3ccccc3n2)CC1 [sotrastaurin]
In short: as §1

Measured: log2 fold change

STK39 (UniProt Q9UEW8)
inactive: [1] -0.114 | [2] 0.011 | [3] 0.012 | [4] -0.041 | [5] -0.015 | [6] 0.007 | [7] -0.045 | [8] -0.02 | [9] 0.037 | [10] -0.019 | [11] 0.002 | [12] 0.01 | [13] 0.012 | [14] -0.046 | [15] -0.048 | [16] 0.001 | [17] -0.013 | [18] -0.027 | [19] -0.002 | [20] 0.02

SVIP (UniProt Q8NHG7)
Chain of UniProt Q8NHG7 (Q8NHG7 whole entry, looked up): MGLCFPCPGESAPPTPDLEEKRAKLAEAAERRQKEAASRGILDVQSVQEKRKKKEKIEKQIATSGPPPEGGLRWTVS
inactive: [1] 0.088 | [2] -0.031 | [3] 0.01 | [4] -0.062 | [5] -0.017 | [6] -0.029 | [7] -0.014 | [8] 0.075 | [9] 0.017 | [10] -0.019 | [11] -0.014 | [12] 0.014 | [13] 0.051 | [14] 0.079 | [15] 0.095 | [16] -0.11 | [17] 0.033 | [18] 0.005 | [19] 0 | [20] -0.086

SLC27A4 (UniProt Q6P1M0)
Chain of UniProt Q6P1M0 (Q6P1M0 whole entry, looked up): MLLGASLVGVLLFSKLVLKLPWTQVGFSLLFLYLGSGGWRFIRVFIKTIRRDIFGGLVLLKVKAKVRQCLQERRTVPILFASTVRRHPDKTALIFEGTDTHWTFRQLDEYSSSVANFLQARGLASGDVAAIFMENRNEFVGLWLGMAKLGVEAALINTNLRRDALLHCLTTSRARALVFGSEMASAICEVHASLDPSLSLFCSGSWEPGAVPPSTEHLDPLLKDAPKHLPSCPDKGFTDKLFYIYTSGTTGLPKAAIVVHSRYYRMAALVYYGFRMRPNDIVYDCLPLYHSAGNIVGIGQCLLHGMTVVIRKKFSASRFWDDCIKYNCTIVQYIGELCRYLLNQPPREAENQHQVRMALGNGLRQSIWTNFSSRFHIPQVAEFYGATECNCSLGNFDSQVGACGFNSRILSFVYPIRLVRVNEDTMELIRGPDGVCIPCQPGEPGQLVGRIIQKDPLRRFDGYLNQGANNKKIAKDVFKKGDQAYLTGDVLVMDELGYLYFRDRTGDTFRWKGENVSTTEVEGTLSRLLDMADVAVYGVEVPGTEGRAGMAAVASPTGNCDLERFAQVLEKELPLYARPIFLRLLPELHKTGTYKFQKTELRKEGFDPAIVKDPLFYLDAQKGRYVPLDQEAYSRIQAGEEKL
inactive: [1] -0.004 | [2] 0.029 | [3] 0.009 | [4] -0.027 | [5] 0.049 | [6] 0.077 | [7] -0.042 | [8] -0.051 | [9] 0.028 | [10] 0.003 | [11] -0.042 | [12] 0.127 | [13] -0.015 | [14] -0.028 | [15] -0.106 | [16] 0 | [17] -0.066 | [18] -0.008 | [19] -0.023 | [20] 0.083

STK36 (UniProt Q9NRP7)
inactive: [1] 0.019 | [2] -0.182 | [3] -0.087 | [4] -0.416 | [5] 0.071 | [6] -0.058 | [7] -0.176 | [8] 0.408 | [9] -0.004 | [10] -0.097 | [11] 0.188 | [12] 0.038 | [13] -0.073 | [14] 0.302 | [15] 0.01 | [16] -0.445 | [17] -0.532 | [18] 0.442 | [19] 0.077 | [20] -0.072

SPIRE1 (UniProt Q08AE8)
Chain of UniProt Q08AE8 (Q08AE8 whole entry, looked up): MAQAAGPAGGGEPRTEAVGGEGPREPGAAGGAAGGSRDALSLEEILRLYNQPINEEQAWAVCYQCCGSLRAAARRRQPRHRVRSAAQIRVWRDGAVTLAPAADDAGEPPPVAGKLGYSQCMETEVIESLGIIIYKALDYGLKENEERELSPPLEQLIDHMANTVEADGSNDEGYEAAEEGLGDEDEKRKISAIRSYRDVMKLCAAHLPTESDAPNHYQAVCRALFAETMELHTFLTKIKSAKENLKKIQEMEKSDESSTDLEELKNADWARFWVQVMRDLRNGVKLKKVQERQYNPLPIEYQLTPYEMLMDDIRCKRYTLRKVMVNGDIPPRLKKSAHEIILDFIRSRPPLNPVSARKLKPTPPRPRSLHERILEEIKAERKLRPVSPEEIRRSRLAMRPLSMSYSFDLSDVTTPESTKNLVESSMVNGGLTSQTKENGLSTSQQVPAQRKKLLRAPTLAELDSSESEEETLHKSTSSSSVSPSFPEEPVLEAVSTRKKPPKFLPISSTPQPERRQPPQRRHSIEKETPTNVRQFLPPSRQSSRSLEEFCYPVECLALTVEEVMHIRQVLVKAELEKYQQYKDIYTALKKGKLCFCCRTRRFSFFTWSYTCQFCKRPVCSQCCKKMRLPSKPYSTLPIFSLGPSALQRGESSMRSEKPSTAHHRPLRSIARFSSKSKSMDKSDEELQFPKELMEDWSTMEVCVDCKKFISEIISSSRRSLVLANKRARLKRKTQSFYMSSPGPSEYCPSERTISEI
inactive: [1] 0.082 | [2] -0.031 | [3] -0.028 | [4] 0.011 | [5] -0.014 | [6] -0.069 | [7] 0.002 | [8] 0.014 | [9] 0.016 | [10] -0.05 | [11] 0.009 | [12] 0.05 | [13] 0.023 | [14] 0.051 | [15] -0.016 | [16] 0.003 | [17] -0.298 | [18] 0.077 | [19] 0.017 | [20] 0.089

SSNA1 (UniProt O43805)
Chain of UniProt O43805 (O43805 whole entry, looked up): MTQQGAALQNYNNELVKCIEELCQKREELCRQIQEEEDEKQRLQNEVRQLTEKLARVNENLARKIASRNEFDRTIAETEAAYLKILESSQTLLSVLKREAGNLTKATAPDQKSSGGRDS
inactive: [1] 0.187 | [2] 0.017 | [3] -0.049 | [4] 0.012 | [5] 0.003 | [6] -0.012 | [7] -0.026 | [8] 0.013 | [9] 0.02 | [10] -0.024 | [11] -0.067 | [12] -0.022 | [13] 0.134 | [14] 0.075 | [15] 0.027 | [16] 0.016 | [17] -0.005 | [18] -0.002 | [19] 0.013 | [20] 0.004

SH3GL3 isoform 3 (UniProt Q99963)
Chain of UniProt Q99963 (Q99963 whole entry, looked up): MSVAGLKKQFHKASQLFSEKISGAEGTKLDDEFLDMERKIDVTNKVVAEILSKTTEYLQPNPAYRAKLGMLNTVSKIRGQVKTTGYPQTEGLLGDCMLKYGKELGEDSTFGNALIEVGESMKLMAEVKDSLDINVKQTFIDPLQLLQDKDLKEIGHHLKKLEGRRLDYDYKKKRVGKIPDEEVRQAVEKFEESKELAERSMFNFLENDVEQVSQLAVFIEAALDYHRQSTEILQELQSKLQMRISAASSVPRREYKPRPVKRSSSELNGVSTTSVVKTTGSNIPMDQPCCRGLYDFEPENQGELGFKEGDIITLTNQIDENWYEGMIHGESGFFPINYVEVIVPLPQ
inactive: [1] 0.042 | [2] -0.104 | [3] -0.014 | [4] 0.004 | [5] 0.001 | [6] -0.017 | [7] -0.045 | [8] 0.027 | [9] 0.042 | [10] -0.102 | [11] 0.08 | [12] 0.012 | [13] 0.063 | [14] -0.032 | [15] -0.049 | [16] -0.051 | [18] 0.33 | [19] -0.008 | [20] 0.035
active: [17] -0.761

SPATA5 (UniProt Q8NB90)
inactive: [1] 0.013 | [2] -0.002 | [3] 0.047 | [4] 0.025 | [5] 0.02 | [6] -0.009 | [7] 0.009 | [8] 0.002 | [9] 0.042 | [10] 0.012 | [11] 0.015 | [12] 0.005 | [13] 0.02 | [14] -0.021 | [15] -0.068 | [16] 0.011 | [17] -0.024 | [18] -0.052 | [19] -0.001 | [20] 0.007

STUB1 (UniProt Q9UNE7)
Chain of UniProt Q9UNE7 (Q9UNE7 whole entry, looked up): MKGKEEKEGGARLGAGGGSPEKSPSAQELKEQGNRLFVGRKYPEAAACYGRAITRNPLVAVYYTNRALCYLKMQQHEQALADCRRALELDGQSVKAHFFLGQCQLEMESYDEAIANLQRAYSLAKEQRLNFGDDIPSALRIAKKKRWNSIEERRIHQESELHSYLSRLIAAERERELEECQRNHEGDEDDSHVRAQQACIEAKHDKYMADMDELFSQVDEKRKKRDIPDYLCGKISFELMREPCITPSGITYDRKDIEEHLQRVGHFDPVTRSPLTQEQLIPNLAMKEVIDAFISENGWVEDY
inactive: [1] 0.015 | [2] 0.011 | [3] 0.005 | [4] 0 | [5] -0.018 | [6] 0.023 | [7] 0.032 | [8] -0.012 | [9] -0.001 | [10] -0.019 | [11] 0.01 | [12] 0.02 | [13] -0.007 | [14] -0.072 | [15] -0.051 | [16] 0.018 | [17] -0.015 | [18] -0.03 | [19] 0.006 | [20] 0.004

SLC12A6 (UniProt Q9UHW9)
Chain of UniProt Q9UHW9 (Q9UHW9 whole entry, looked up): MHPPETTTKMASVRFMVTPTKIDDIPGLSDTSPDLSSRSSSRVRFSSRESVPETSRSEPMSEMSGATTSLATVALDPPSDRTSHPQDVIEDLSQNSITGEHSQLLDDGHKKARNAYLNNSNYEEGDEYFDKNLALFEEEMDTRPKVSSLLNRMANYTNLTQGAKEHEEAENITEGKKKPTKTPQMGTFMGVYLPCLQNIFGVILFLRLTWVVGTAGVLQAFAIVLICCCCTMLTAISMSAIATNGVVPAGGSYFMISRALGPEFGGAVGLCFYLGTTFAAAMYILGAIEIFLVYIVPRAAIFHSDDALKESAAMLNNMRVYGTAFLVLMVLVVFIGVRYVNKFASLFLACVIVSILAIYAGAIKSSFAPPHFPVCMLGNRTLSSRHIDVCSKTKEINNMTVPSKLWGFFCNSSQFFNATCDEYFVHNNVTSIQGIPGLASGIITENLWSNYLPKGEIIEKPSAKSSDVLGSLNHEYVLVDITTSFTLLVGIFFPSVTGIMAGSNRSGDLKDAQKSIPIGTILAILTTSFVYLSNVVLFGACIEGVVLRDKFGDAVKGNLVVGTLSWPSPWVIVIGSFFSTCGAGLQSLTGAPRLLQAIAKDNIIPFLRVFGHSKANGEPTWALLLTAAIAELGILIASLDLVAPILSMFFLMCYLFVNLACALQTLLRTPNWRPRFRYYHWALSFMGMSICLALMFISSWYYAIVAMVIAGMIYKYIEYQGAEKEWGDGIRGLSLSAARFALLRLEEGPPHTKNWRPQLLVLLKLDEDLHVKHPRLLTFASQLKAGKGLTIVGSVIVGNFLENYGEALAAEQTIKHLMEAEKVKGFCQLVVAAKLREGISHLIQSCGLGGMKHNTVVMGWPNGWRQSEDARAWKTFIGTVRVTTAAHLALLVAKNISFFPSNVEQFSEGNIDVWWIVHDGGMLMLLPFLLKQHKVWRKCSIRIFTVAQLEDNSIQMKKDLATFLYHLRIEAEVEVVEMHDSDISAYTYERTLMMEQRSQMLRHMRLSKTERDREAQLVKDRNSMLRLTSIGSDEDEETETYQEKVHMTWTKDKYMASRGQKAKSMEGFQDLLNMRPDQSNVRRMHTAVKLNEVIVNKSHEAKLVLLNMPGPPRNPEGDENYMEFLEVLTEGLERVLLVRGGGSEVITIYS
inactive: [1] 0.01 | [2] -0.021 | [3] -0.037 | [4] -0.014 | [5] 0.011 | [6] 0.001 | [7] -0.012 | [8] 0.012 | [9] 0.024 | [10] -0.021 | [11] 0.015 | [12] 0.021 | [13] 0.002 | [14] 0.037 | [15] 0.002 | [16] 0.008 | [17] -0.06 | [18] 0.012 | [19] -0.003 | [20] -0.01

SPHK1 isoform 2 (UniProt Q9NYA1)
Chain of UniProt Q9NYA1 (Q9NYA1 whole entry, looked up): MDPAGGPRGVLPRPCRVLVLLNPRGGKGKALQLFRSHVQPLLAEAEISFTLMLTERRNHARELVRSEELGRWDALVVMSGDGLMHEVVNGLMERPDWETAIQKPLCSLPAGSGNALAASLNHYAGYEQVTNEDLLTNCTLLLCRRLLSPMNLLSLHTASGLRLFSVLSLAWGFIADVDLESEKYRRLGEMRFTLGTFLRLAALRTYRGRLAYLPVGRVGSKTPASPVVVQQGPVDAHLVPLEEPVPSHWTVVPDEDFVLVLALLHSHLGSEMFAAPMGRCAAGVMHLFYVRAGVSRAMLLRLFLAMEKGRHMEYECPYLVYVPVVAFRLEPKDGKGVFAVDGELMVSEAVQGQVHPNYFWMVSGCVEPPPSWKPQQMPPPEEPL
inactive: [1] -0.088 | [2] 0.029 | [3] 0.124 | [4] 0.061 | [5] 0.021 | [6] 0.041 | [7] 0.041 | [9] -0.061 | [10] -0.036 | [11] -0.009 | [12] 0.034 | [13] 0.008 | [14] -0.051 | [15] -0.022 | [16] 0.171 | [17] -0.003 | [18] 0.056 | [19] 0.086 | [20] 0.029
active: [8] -0.276

SQLE (UniProt Q14534)
Chain of UniProt Q14534 (Q14534 whole entry, looked up): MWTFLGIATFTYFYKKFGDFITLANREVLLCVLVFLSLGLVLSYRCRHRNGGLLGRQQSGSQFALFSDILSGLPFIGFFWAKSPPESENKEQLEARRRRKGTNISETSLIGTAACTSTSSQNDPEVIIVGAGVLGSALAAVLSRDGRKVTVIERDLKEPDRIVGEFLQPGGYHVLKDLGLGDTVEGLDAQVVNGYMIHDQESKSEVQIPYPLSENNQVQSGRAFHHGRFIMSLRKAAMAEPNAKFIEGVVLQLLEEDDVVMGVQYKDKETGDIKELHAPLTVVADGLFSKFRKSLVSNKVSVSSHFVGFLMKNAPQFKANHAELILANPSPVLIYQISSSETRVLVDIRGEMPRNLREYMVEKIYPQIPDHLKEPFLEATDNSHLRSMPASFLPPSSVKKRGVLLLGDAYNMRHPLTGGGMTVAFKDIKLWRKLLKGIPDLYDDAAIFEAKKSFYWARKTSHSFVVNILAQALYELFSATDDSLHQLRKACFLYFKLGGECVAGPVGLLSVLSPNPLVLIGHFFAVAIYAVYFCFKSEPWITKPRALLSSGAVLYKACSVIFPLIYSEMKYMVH
inactive: [1] 0.028 | [2] 0.051 | [3] 0.081 | [4] -0.047 | [5] 0 | [6] -0.02 | [7] -0.006 | [8] 0.039 | [9] -0.06 | [10] -0.027 | [11] 0.036 | [12] -0.01 | [13] 0.103 | [14] 0.051 | [15] 0.073 | [16] -0.063 | [17] -0.06 | [18] -0.02 | [19] 0.077 | [20] 0.065

SLC30A9 (UniProt Q6PML9)
inactive: [1] 0.061 | [2] 0.002 | [3] -0.03 | [4] 0.064 | [5] 0.021 | [6] -0.033 | [7] 0.008 | [8] 0.017 | [9] -0.213 | [10] -0.009 | [11] -0.005 | [12] 0.024 | [13] 0.015 | [14] 0.07 | [15] 0.018 | [16] 0.056 | [18] 0.079 | [19] 0.034 | [20] -0.056
active: [17] -0.534

SRSF7 (UniProt Q16629)
Chain of UniProt Q16629 (Q16629 whole entry, looked up): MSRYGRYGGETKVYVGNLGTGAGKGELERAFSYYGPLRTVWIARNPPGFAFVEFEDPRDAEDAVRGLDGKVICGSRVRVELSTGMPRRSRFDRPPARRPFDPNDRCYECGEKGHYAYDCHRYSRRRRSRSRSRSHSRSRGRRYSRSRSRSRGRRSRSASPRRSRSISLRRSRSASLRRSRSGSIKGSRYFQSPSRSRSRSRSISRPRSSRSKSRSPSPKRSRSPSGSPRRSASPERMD
inactive: [1] -0.114 | [2] -0.071 | [3] 0.074 | [4] -0.004 | [5] 0 | [6] -0.005 | [7] -0.023 | [8] -0.037 | [9] 0.02 | [10] -0.079 | [11] 0.012 | [12] 0.03 | [13] -0.057 | [14] -0.007 | [15] 0.012 | [16] 0.017 | [17] -0.034 | [18] 0.193 | [19] -0.008 | [20] 0.028

SLC26A6 (UniProt Q9BXS9)
inactive: [1] -0.242 | [2] 0.018 | [3] 0.019 | [4] -0.056 | [5] -0.05 | [6] -0.157 | [7] -0.022 | [8] 0.017 | [9] 0.033 | [10] -0.056 | [11] 0.106 | [12] 0.086 | [14] 0.055 | [15] 0.008 | [16] 0.017 | [17] -0.095 | [18] 0.036 | [19] -0.126 | [20] 0.005
active: [13] 0.421
